Bioassay records: PubChem, several laboratories
Compounds with a hit are over-represented: about 22% of the library has one in this group of screens.
CYP2C9 act: human CYP2C9 activators, primary screen, biochemical, luminescence; Cytochrome P450 2C9 (Homo sapiens), P11712; recombinant CYP2C9, luciferin-H conversion; active compounds read high; factor 1 = untreated enzyme, 0 = blocked; activation factor at 5 µM; 1.4% of 96,000 active; AID 1024, 2008;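 active = activation factor of 2 or more for CYP2C9 at a 5 µM dose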
cytoskel mod: modifiers of F-actin cytoskeleton organization, primary screen, imaging, HUVEC, phalloidin staining, high-content imaging | HUVEC TNFa F-actin phalloidin imaging | inhibition, % at 2 µM | 0.18% of 91,000 active;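 active = inhibition above the batch mean plus 3 SD and confirmed as a hit by visual image inspection, cut at about 30% in these data, passing the limit was not always enough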
E-sel TNF inh: E-selectin induction blockers in HUVEC – imaging, immunofluorescence, high content, primary screen | HUVEC TNFa-induced E-selectin immunofluorescence | inhibition, % at 2 µM | 0.71% of 120,000 active | AID 1246, 2008;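 active = inhibition above the batch mean plus 3 SD, and confirmed as a hit on visual image review, cut at about 43% in these data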
CYP2C19 inhib: blockers of cytochrome P450 2C19 activity – biochemical, luminescence, ADME assay, primary screen; CYP2C19 Supersomes, luciferin-H EGE luminescence, 30 min; inhibition, % at 5 µM; AID 778, 2007; 21% of 96,000 active; P33261;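 active = CYP2C19 inhibition above a set limit at 5 µM in the primary screen, cut at about 50% in these data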
Target sequence (P33261 whole entry, looked up): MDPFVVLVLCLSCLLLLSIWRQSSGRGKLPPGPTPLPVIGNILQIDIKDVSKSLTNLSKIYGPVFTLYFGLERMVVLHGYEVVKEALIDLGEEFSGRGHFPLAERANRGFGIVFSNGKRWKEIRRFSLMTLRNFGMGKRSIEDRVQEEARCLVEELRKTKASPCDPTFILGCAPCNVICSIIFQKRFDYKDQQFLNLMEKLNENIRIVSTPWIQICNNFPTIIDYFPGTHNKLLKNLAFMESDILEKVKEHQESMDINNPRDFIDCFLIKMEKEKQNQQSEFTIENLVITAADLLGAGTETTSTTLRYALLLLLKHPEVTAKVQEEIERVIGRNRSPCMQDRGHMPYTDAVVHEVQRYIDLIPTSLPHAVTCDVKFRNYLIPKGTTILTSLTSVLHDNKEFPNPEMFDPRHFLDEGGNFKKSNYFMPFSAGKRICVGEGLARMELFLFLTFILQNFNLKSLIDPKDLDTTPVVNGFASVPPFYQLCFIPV
CYP2C19 act: human CYP2C19 activators, primary screen, biochemical, luminescence; AID 1025, 2008; 96,000 tested, under 10 active; activation factor at 5 µM; recombinant CYP2C19, luciferin-H EGE luminescence; active compounds read high; 0 = fully inhibited enzyme, 1 = untreated enzyme;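 active = activation factor of at least 2 at 5 µM in the primary screen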
CYP2C9 inh: blockers of cytochrome P450 2C9 activity – biochemical, luminescence, ADME assay, primary screen. 20% of 96,000 active. inhibition, % at 5 µM. CYP2C9 Supersomes, luciferin-H conversion. P11712;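 active = blocking of liver enzyme CYP2C9 beyond about 50% at 5 µM, limit read from the data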
Large screens that a line does not name were inactive.

CC(C)CC(c1nnnn1C1CCCCC1)N1CCN(c2ncccn2)CC1 (stereo not drawn)	CYP2C19 inhib 88, CYP2C9 inh 96
CCC(=O)Nc1cccc(-c2cnc3ccccc3n2)c1	CYP2C19 inhib 51
CCc1c(C#N)c(SCCC(=O)Nc2ccc(F)cc2)nc2c1C(=O)CC(C)(C)C2	CYP2C19 inhib 98, CYP2C9 inh 97
C#CC(=O)N(c1cccc(OC)c1)C(C(=O)NC1CCCC1)c1cccs1 (stereo not drawn)	E-sel TNF inh 99, CYP2C19 inhib 57
FC(F)(F)c1ccc(CSc2nccn2-c2ccccc2)cc1	CYP2C19 inhib 82.1, CYP2C9 inh 87.8
Cc1onc(-c2ccccc2)c1C(=O)Nc1nc(-c2cc(F)ccc2F)cs1	none
CCn1c(SCC(=O)Nc2cc(C)on2)nnc1-c1ccccc1	cytoskel mod 37.1 (no result: CYP2C9 act, CYP2C19 inhib, CYP2C19 act, CYP2C9 inh)
COc1ccc(N2CCN(C(=O)CN(Cc3ccc(Cl)cc3)S(C)(=O)=O)CC2)cc1	none
Cc1nn(Cc2ccc(Cl)cc2)c(C)c1NC(=O)c1cc(-c2ccc3c(c2)OCO3)on1	CYP2C9 inh 54 (no result: E-sel TNF inh)
COc1ccc(CNC(=O)Cn2nc(C(F)(F)F)c3c2CCC3)cc1	CYP2C9 act 3
Cc1cc(C)n2nc(NCc3cccc(Br)c3)nc2n1	CYP2C19 inhib 64 (no result: E-sel TNF inh)
CCC(C)(C)n1nnnc1C(c1cccs1)N1CCc2ccccc21 (stereo not drawn)	CYP2C9 inh 53
CC(C)(C)c1ccc(-c2conc2N)cc1	none (no result: CYP2C9 act, CYP2C19 inhib, CYP2C19 act, CYP2C9 inh)
O=C(NCCc1ccccn1)C1CC(=O)N(Cc2ccccc2Cl)C1 (stereo not drawn)	CYP2C19 inhib 68
CCOc1cc2[nH]c(=O)n(Cc3ccc(C(=O)NCCOC)cc3)c(=O)c2cc1OCC	none (no result: CYP2C9 act, cytoskel mod, CYP2C19 inhib, CYP2C19 act, CYP2C9 inh)
C=CCn1c(Cc2cccs2)nnc1SCC(=O)c1cccc(Br)c1	CYP2C19 inhib 62.0
O=C(NCc1cn2ccccc2n1)c1ccccc1	none (no result: cytoskel mod)
Cc1ccc(C(=O)N(c2ccccn2)C(C)c2ccco2)cc1C (stereo not drawn)	none
CC(=O)Nc1ccc(S(=O)(=O)Nc2ccc(S(=O)(=O)N3CCCCCC3)cc2)cc1	CYP2C9 inh 82
O=C(CN(CCc1ccccc1)C(=O)CNS(=O)(=O)c1ccccc1)NCC1CCCO1 (stereo not drawn)	none
C=CCn1c(SCc2c(C)noc2C)nc2sc(C)c(C)c2c1=O	CYP2C9 inh 56
Cc1ccccc1OCCCCn1c(CO)nc2ccccc21	none (no result: CYP2C9 act, cytoskel mod, CYP2C19 inhib, CYP2C19 act, CYP2C9 inh)
CCOC(=O)CC1ON(C)C(=O)N1c1ccc(Cl)cc1Cl (stereo not drawn)	CYP2C19 inhib 99
Cc1ccccc1NC(=S)NNc1ncc(C(F)(F)F)cc1Cl	CYP2C19 inhib 76.7 (no result: E-sel TNF inh)
CC(/C=C/c1ccc(O)cc1)=N/O	none (no result: CYP2C9 act, CYP2C19 inhib, CYP2C19 act, CYP2C9 inh)
Cc1ccc(-c2nn(Cc3ccccc3)cc2/C=C/C(=O)O)cc1C	CYP2C19 inhib 76
CC(=O)NC1=NN(C(C)=O)C(c2cccs2)S1 (stereo not drawn)	none (no result: CYP2C9 act, CYP2C19 inhib, CYP2C19 act, CYP2C9 inh)
CCOC(=O)c1c(C=O)c(C)n(Cc2ccccc2)c1C	CYP2C9 inh 70
Cc1ccc(S(=O)(=O)NCCC(=O)N2CCN(Cc3ccccc3)CC2)cc1	CYP2C19 inhib 52.3 (no result: cytoskel mod)
O=C(Nn1nnnc1Nc1ccccc1)C12CC3CC(CC(C3)C1)C2	CYP2C19 inhib 71.3 (no result: cytoskel mod)
COc1ccc(C2(CNC(=O)c3cc([N+](=O)[O-])cc([N+](=O)[O-])c3)CCCC2)cc1OC	E-sel TNF inh 63 (no result: CYP2C9 act, cytoskel mod, CYP2C19 inhib, CYP2C19 act, CYP2C9 inh)
O=C(CSc1nccn1-c1ccccc1)NO	none (no result: CYP2C9 act, cytoskel mod, CYP2C19 inhib, CYP2C19 act, CYP2C9 inh)
Cc1ccccc1C(=O)NC1CCN(C(=O)N(c2ccccc2)c2ccccc2)CC1	CYP2C9 inh 58.3
O=C(Nc1cccc(-c2nnc(-c3ccco3)o2)c1)C(c1ccccc1)c1ccccc1	CYP2C19 inhib 83.4, CYP2C9 inh 97.8
Cc1cc(Cl)ccc1OCCCC(N)=O	none
COCCNC(=S)N1CCc2cc(OC)c(OC)cc2C1COc1cc(C)cc(C)c1 (stereo not drawn)	none (no result: CYP2C9 act, cytoskel mod, CYP2C19 inhib, CYP2C19 act, CYP2C9 inh)
CCCCCn1nc(C)c(/C=N\NC(=O)c2cc(C)oc2C)c1C	none (no result: CYP2C9 act, CYP2C19 inhib, CYP2C19 act, CYP2C9 inh)
O=C(COC(=O)CCCNC(=O)c1ccc(Cl)cc1)NCc1ccccc1Cl	CYP2C19 inhib 56, CYP2C9 inh 70
C=CCn1c(SCC(=O)c2cc(C)n(C)c2C)nnc1-c1ccncc1	none (no result: CYP2C9 act, cytoskel mod, CYP2C19 inhib, CYP2C19 act, CYP2C9 inh)
COc1ccc(NC(=O)c2ccccc2NC(=O)CSc2ccc(Cl)cc2)cc1	CYP2C19 inhib 61.5, CYP2C9 inh 62.5
Cc1cc(C)n(/N=C/c2ccc(C(C)C)cc2)c(=O)c1C#N	none (no result: CYP2C9 act, cytoskel mod, CYP2C19 inhib, CYP2C19 act, CYP2C9 inh)
C#CCn1c(=NC(=O)CSCC(=O)N2CCOCC2)sc2ccccc21	none (no result: CYP2C9 act, cytoskel mod, CYP2C19 inhib, CYP2C19 act, CYP2C9 inh)
CCC1CCCCN1C(=O)CSc1nnc(-c2cccs2)o1 (stereo not drawn)	CYP2C19 inhib 98
CCOC(=O)Oc1ccc2c(=O)c(Oc3cccc(C)c3)coc2c1	none
CSCCC1NC(=O)N(CC(=O)N2N=C(c3ccc(Cl)cc3)CC2c2ccco2)C1=O (stereo not drawn)	none (no result: CYP2C9 act, cytoskel mod, CYP2C19 inhib, CYP2C19 act, CYP2C9 inh)
CCOC(=O)c1c(NC(=O)C2CCN(S(=O)(=O)c3cccs3)CC2)sc(C)c1C	none
Cc1ccc(-c2nc3ccc([N+](=O)[O-])cc3[nH]2)cc1	none (no result: CYP2C9 act, cytoskel mod, CYP2C19 inhib, CYP2C19 act, CYP2C9 inh)
C/C(=N/NS(=O)(=O)c1ccc(F)cc1)c1ccc(NC(=O)c2ccc(C)o2)cc1	CYP2C9 inh 95
CC(=O)Nc1ccc(S(=O)(=O)N2CCN(C(=O)N3CCCCCC3)CC2)cc1	CYP2C9 inh 51 (no result: cytoskel mod)
O=C(NCc1cccnc1)/C(=C/c1ccco1)NC(=O)c1ccccc1	none
CCOC(=O)c1c(CC(C)C)csc1NC(=O)C(C)C	none
Clc1ccccc1-c1ccc(/C=N/n2cnnc2)o1	CYP2C19 inhib 62 (no result: E-sel TNF inh)
Cc1ccc(C(=O)CN(C(=O)c2ccc(Cl)c(Cl)c2)N2C(=O)C3C4C=CC(C4)C3C2=O)cc1 (stereo not drawn)	CYP2C19 inhib 79, CYP2C9 inh 93
COc1ccc(N2CCN(C(=O)c3cc(=O)[nH]c4ccccc34)CC2)cc1	none (no result: CYP2C9 act, cytoskel mod, CYP2C19 inhib, CYP2C19 act, CYP2C9 inh)
CC1(C)CC(=O)C(CC2=C(O)CC(C)(C)CC2=O)=C(O)C1	CYP2C19 inhib 86
COC(=O)c1ccc(CN2C(=O)c3ccccc3S2(=O)=O)cc1	CYP2C19 inhib 84, CYP2C9 inh 60 (no result: cytoskel mod)
CCC(Sc1nc(-c2ccccc2)c(C#N)c(=O)[nH]1)C(=O)Nc1cc(C)on1 (stereo not drawn)	CYP2C9 inh 83 (no result: cytoskel mod)
Cc1nc2ccc(C(C(F)(F)F)(C(F)(F)F)C(F)(F)F)cc2[nH]1	CYP2C9 inh 62.8 (no result: cytoskel mod)
Cc1ccc(OCC(=O)N/N=C\c2c(C)n(C)c3ccccc23)c([N+](=O)[O-])c1	none
O=C(O)CCC(=O)Nc1nc2ccccc2s1	none
CS(=O)(=O)c1ccc(C(=O)N2CCc3ccccc3C2)cc1	none (no result: CYP2C9 act, cytoskel mod, CYP2C19 inhib, CYP2C19 act, CYP2C9 inh)
